Bioassay records (PubChem)
Sampled rows, rich in hits. Any-hit rate of the full collection: about 1%.
WRN inhibitor: qHTS for Inhibitors of WRN Helicase; WRN helicase unwinding, fluorescent forked duplex, kinetic; 360,000 tested, 0.46% active; Bifunctional 3'-5' exonuclease/ATP-dependent helicase WRN (Homo sapiens), Q14191; Potency, µM (highest dose often 114 µM), without a hit: top-dose activity change, negative = inhibition, actives largely listed as inhibitors; further: on the % scale 0 is the no-effect control and ±100 the full control effect; nearly all actives have a fitted effect of over 55% in size
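Kinetic fluorescence helicase assay: unwinding of a quenched forked DNA duplex (100 nM final) with 2 mM ATP final raises red fluorescence (525/598 nm). Compounds sat 15 min at room temperature with 20 nM WRN beforehand.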
APE1 inh: qHTS Assay for Inhibitors of the Human Apurinic/apyrimidinic Endonuclease 1 (APE1). DNA repair nuclease/redox regulator APEX1 (Homo sapiens), P27695. recombinant APE1, TAMRA/BHQ-2 abasic DNA cleavage fluorescence. Potency, µM (titrated, usually from 65.8 µM), inactives show at the top dose activity change, negative = inhibition, hits mostly inhibitors. 350,000 tested, 0.35% active;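 further: plate controls were vehicle for no effect and reference inhibitor for full effect; nearly all actives have a fitted effect of over 55% in size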
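APE1 at 0.75 nM final was preincubated with compound 15 min at room temperature, then 50 nM double-stranded THF abasic-site substrate (5'-TAMRA/3'-BHQ-2) was added. Fluorescence (ex 525/em 598 nm) was read kinetically; third-minus-first read gave activity.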
L3MBTL1 inh-1: qHTS Assay for the Inhibitors of L3MBTL1; AlphaScreen L3MBTL1–H3K9me1 peptide binding; Potency, µM (top dose mostly 57.1 µM), inactives show at the top dose activity, negative = inhibition, actives largely listed as inhibitors; 230,000 tested, 0.66% active; further: on the % scale 0 is the no-effect control and ±100 the full control effect; nearly all actives have a fitted effect of over 60% in size
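First, the protein-peptide complex forms for 30 min at room temperature (L3MBTL1 50 nM, biotinylated H3K9me1 peptide 75 nM). Next, compounds are pin-transferred and incubated 30 min. Finally, AlphaScreen beads are added and read after 30 min.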
BLM inh: qHTS Assay for Inhibitors of Bloom's syndrome helicase (BLM). RecQ-like DNA helicase BLM (Homo sapiens), P54132. recombinant BLM DNA unwinding, fluorescence dequenching. Potency, µM (titrated, usually from 56.1 µM), for the others: at the top dose activity change, negative = inhibition, usual class: inhibitors. 350,000 tested, 0.2% active. AID 2528, 2010;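 further: plate controls were vehicle for no effect and no enzyme for full effect; nearly all actives have a fitted effect of over 35% in size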
FEN1 inh: qHTS Assay for the Inhibitors of Human Flap endonuclease 1 (FEN1); P39748; Recombinant FEN1 flap cleavage, fluorescence, 15 min; Potency, µM (doses to about 114 µM), for the others: top-dose activity change, negative = inhibition, usual class: inhibitors; 390,000 tested, 0.35% active; AID 588795, 2011; further: on the % scale 0 is the no-effect control and ±100 the full control effect; nearly all actives have a fitted effect of over 65% in size
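Potency values derive from four-parameter Hill fits of normalized qHTS data. The reaction used 10 nM FEN1 preincubated 15 min at room temperature with compound, then 50 nM DNA substrate, read at 0 and 15 min.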
RECQ1 helicase: qHTS Assay for Inhibitors of RecQ-Like Dna Helicase 1 (RECQ1). RECQ1 DNA unwinding, red fluorescence kinetic read. 240,000 tested, 0.54% active. ATP-dependent DNA helicase Q1 (Homo sapiens), P46063. Potency, µM (doses to about 57.3 µM), for inactives: at the highest dose activity, negative = inhibition, usual class: inhibitors;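 further: plate controls were vehicle for no effect and no enzyme for full effect; nearly all actives have a fitted effect of over 30% in size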
Target sequence (P46063 whole entry, looked up): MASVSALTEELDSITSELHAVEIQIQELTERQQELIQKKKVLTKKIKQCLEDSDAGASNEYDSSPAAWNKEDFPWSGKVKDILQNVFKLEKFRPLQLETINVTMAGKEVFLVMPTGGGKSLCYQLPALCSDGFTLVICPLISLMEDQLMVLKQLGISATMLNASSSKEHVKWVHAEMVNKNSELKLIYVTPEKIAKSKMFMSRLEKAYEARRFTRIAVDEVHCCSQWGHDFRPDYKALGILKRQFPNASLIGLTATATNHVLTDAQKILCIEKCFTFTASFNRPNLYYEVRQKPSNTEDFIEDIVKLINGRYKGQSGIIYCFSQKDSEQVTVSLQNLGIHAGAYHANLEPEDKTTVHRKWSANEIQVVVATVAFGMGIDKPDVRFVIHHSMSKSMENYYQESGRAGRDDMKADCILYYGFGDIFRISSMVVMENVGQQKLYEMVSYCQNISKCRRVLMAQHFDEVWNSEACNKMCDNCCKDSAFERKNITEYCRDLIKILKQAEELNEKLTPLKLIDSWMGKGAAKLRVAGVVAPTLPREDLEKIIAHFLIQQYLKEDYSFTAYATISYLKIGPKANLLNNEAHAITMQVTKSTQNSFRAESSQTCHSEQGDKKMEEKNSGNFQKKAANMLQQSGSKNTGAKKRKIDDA
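RECQ1T1 50 nM; forked duplex (20 bp + 30-nt ss tails) 200 nM, ATP 2 mM final; pH 8.0, 2 mM MgCl2, 2.5 ug/ml poly(dI-dC); 15 min compound preincubation; discontinuous kinetic read over 2 h at RT.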
L3MBTL1 inh-2: qHTS Assay for the Inhibitors of L3MBTL1: Hit Validation; L3MBTL1 methyl-lysine binding inhibition, biochemical qHTS; 500 tested, 91% active; Potency, µM, hits mostly inhibitors; shares compounds with L3MBTL1 inh-1; AID 540279, 2011; further: nearly all actives have a fitted effect of over 70% in size
L3MBTL1 ctr: qHTS Assay for the Inhibitors of L3MBTL1: Hit Validationin AlphaScreen Counterscreen; shares compounds with L3MBTL1 inh-1; AlphaScreen counterscreen, signal inhibition; Potency, µM (titrated, usually from 57.1 µM), without a hit: top-dose activity change, negative = inhibition, hits mostly inhibitors; 500 tested, under 10 active; AID 602224, 2012; further: 0% is about no effect
* marks the source's active call; other numbers are inactive results; [ ] = another dose, or the depositor's remark. The call rests on the fitted dose curve; in most records, active means well fitted curve in the direction sought with a large enough effect; inconclusive means small, poorly fitted or top-dose-only effect, or another doubt; inactive means no such curve, though single readings can be large; an effect the other way counts as inactive or inconclusive. Potency means the concentration at half of the fitted maximal effect.

O=C1C=C(O)CC(c2ccco2)C1 (stereo not given) was read as WRN inhibitor inconclusive, APE1 inh 3.2µM*, L3MBTL1 inh-1 14µM*, BLM inh 64%, FEN1 inh inconclusive, RECQ1 helicase inconclusive, L3MBTL1 inh-2 3* and L3MBTL1 ctr -20%.
Screening OC(c1ccccn1)(c1ccccn1)c1ccccn1 returned WRN inhibitor -2%, APE1 inh 0%, L3MBTL1 inh-1 16µM*, BLM inh 2%, FEN1 inh -2%, RECQ1 helicase inactive, L3MBTL1 inh-2 21* and L3MBTL1 ctr -5%.
Screening COc1ccccc1N1CCN(C(=O)c2ccc3nc(-c4ccco4)c(-c4ccco4)nc3c2)CC1 returned WRN inhibitor -19%, APE1 inh inconclusive, L3MBTL1 inh-1 28µM*, BLM inh -8%, FEN1 inh -20%, RECQ1 helicase -13%, L3MBTL1 inh-2 19* and L3MBTL1 ctr -2%.
c1ccc2nc3c(cc2c1)CCCC3 was read as FEN1 inh 5%.
`Cc1sc(NC(=O)c2sc3nc4c(C)cccc4cc3c2N)c(C#N)c1C` gave WRN inhibitor inconclusive, APE1 inh -2%, L3MBTL1 inh-1 18µM*, BLM inh inconclusive, FEN1 inh -22%, RECQ1 helicase inactive, L3MBTL1 inh-2 6.7* and L3MBTL1 ctr -2%.
`Cc1cccc(Cn2c(CNS(=O)(=O)c3ccc4c(c3)CCCC4)nc3cccnc32)c1` gave BLM inh -3% and FEN1 inh 2%.
`COC(=O)Cc1cc(=O)n(-c2nc3ccccc3[nH]2)[nH]1` gave WRN inhibitor -9%, APE1 inh 0%, L3MBTL1 inh-1 13µM*, BLM inh -13%, FEN1 inh 4%, RECQ1 helicase -2%, L3MBTL1 inh-2 6.7* and L3MBTL1 ctr inconclusive.
Screening COc1cc(/C=C2\SC(=O)N(CC(=O)Nc3ccccc3F)C2=O)cc(Cl)c1O returned WRN inhibitor -8%[57.1 µM], APE1 inh -8%, L3MBTL1 inh-1 2%, BLM inh -12% and FEN1 inh -31%.
`O=C1CC(c2ccco2)CC(O)=C1C=Nc1ccc(Br)cc1` (stereo not given) gave WRN inhibitor -22%, APE1 inh -7%, BLM inh -6%, FEN1 inh -5% and RECQ1 helicase -15%.
CN(C)CCN1CCN(C2CN(CCc3ccccc3)S(=O)(=O)C2)CC1 (stereo not given) was read as WRN inhibitor -1%.
For CN1CCOc2cc(S(=O)(=O)N3CCN(c4nc(-c5cccs5)nc5ccccc45)CC3)ccc21 the results were FEN1 inh 6%.
`O=C(/C=C/c1ccco1)Nc1cc(Cl)ccc1C(=O)O` gave WRN inhibitor -36%, APE1 inh inconclusive, L3MBTL1 inh-1 28µM*, BLM inh 38%, FEN1 inh -17%, RECQ1 helicase -7%, L3MBTL1 inh-2 11* and L3MBTL1 ctr 16%.
Screening Cc1ncc(CO)c(/C=N/NC(=O)c2ccc(Br)cc2)c1O returned APE1 inh 2%, L3MBTL1 inh-1 inconclusive, BLM inh 8% and RECQ1 helicase 3%.
CC(=O)c1ccccc1NS(=O)(=O)c1cccc2nsnc12 was read as WRN inhibitor -4%[11.6 µM], APE1 inh 5.3µM*, L3MBTL1 inh-1 32µM*, BLM inh -14%, FEN1 inh -10%, L3MBTL1 inh-2 27* and L3MBTL1 ctr 7%.
Screening O=C(CCn1ccc2cc(S(=O)(=O)N3CCCC3)ccc21)NCc1cccc(Br)c1 returned BLM inh -2% and FEN1 inh 5%.
Screening CCCC1Nc2ccc(C(=O)O)cc2C2C=CCC12 (stereo not given) returned WRN inhibitor inconclusive, APE1 inh 7%, L3MBTL1 inh-1 10µM*, BLM inh 0%, FEN1 inh inconclusive, RECQ1 helicase inactive, L3MBTL1 inh-2 3.8* and L3MBTL1 ctr -20%.
Screening O=C(NCc1ccccn1)c1ccc(=O)oc1 returned WRN inhibitor -13%, APE1 inh -2%, L3MBTL1 inh-1 16µM*, BLM inh 1%, FEN1 inh -2%, RECQ1 helicase -10%, L3MBTL1 inh-2 21* and L3MBTL1 ctr 26%.
`COc1ncc2nc(-c3ccc(F)cc3)c(=O)n(C)c2n1` gave APE1 inh 1%, BLM inh -3% and RECQ1 helicase -4%.
Screening Cn1c(N)c(C(=O)COC(=O)c2cc(-c3ccco3)nc3ccccc23)c(=O)n(Cc2ccccc2)c1=O returned APE1 inh inconclusive, L3MBTL1 inh-1 32µM*, BLM inh -28%, RECQ1 helicase inconclusive, L3MBTL1 inh-2 3.8* and L3MBTL1 ctr 11%.
For O=C(Nc1nc(-c2ccco2)c(-c2ccco2)s1)c1ccc(F)cc1F the results were WRN inhibitor inconclusive, APE1 inh -12%, L3MBTL1 inh-1 8.9µM*, FEN1 inh inconclusive, L3MBTL1 inh-2 5.3* and L3MBTL1 ctr -10%.
